Experimental data as given in the supplement of paper PMC6411743.
± gives the standard deviation of the averaged measurements. About 6,200 targets were measured; listed, in parts, are those with the largest changes and a random draw of the rest.

Compound: Nc1ncnc2c1ncn2[C@@H]1O[C@H](COP(=O)(O)OP(=O)(O)NP(=O)(O)O)[C@@H](O)[C@H]1O [adenylyl imidodiphosphate]
Experiment: NP40-soluble protein abundance relative to vehicle (solubility fold change) (ratio); higher = more soluble protein in presence of AMP-PNP
Procedure, shortened: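 Data come from three independent experiments in which Dounce-homogenised Jurkat crude lysate was treated at eight concentrations from 0.1 to 10 mM. Treatment ran 10 min at room temperature and then 3 min at 37 °C, after which 0.8% NP40 and benzonase were added for 60 min at 4 °C before ultracentrifugation. The supernatant underwent TMT labelling and LC-MS/MS, and vsn-normalised intensities were expressed as fold change against the detergent-processed vehicle in each replicate.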

Sequence of UniProt Q9NPG3 (Q9NPG3 whole entry): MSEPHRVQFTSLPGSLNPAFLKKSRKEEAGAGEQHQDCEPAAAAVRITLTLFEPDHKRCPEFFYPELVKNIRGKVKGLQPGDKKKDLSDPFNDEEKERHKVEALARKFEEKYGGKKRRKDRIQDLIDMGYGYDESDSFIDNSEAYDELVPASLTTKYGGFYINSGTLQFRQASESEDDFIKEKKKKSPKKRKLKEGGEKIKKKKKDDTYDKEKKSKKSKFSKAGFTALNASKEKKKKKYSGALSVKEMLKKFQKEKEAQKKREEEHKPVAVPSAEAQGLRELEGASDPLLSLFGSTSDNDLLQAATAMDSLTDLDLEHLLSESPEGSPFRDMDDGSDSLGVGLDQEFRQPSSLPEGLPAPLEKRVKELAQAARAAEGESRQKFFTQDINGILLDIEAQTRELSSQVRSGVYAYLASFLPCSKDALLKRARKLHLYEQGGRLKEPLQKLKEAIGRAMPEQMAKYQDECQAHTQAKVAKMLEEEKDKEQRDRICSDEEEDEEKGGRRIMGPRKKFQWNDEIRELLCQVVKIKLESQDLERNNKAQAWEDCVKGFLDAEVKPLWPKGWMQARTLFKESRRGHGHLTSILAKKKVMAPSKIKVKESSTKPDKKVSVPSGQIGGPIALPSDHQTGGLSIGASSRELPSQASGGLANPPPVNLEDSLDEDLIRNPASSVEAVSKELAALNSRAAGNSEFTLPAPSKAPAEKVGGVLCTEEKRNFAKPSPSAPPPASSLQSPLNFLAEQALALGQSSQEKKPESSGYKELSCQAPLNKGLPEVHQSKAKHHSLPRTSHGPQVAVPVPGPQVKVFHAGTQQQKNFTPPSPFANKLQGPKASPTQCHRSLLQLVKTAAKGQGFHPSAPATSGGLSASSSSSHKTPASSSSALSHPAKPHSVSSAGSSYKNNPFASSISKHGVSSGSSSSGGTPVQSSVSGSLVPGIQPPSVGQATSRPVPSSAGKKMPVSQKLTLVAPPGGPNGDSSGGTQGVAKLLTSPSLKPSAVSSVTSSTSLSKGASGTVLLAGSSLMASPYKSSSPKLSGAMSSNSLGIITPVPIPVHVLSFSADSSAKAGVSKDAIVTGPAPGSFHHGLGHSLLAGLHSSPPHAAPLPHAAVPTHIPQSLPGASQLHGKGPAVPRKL
Sequence of UniProt Q9BRT2 (Q9BRT2 whole entry, one chain of several): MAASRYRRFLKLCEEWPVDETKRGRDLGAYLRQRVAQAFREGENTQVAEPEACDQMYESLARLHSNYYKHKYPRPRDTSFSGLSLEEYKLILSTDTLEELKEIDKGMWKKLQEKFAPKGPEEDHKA
Sequence of UniProt Q9Y462 (Q9Y462 whole entry): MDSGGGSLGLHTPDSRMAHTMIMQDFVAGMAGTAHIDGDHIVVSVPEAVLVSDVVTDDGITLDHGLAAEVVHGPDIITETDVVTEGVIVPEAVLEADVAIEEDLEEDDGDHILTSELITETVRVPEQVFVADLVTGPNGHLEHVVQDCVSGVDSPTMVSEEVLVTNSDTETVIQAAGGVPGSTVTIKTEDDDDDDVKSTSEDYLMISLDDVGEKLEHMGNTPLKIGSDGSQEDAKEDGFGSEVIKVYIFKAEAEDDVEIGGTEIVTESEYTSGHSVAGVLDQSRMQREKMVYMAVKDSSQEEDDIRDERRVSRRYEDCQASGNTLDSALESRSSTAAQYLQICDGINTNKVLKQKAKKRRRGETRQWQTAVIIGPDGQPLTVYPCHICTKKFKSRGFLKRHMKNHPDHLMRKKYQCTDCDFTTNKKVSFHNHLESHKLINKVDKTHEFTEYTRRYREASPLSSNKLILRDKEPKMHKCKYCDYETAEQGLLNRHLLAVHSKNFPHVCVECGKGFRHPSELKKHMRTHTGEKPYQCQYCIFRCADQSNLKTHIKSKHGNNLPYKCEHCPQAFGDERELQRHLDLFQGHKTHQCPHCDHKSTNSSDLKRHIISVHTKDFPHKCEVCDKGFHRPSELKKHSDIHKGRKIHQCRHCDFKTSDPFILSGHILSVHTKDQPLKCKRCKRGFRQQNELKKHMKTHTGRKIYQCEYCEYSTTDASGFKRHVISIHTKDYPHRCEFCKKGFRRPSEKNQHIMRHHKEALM
Sequence of UniProt Q9HCE1 (Q9HCE1 whole entry): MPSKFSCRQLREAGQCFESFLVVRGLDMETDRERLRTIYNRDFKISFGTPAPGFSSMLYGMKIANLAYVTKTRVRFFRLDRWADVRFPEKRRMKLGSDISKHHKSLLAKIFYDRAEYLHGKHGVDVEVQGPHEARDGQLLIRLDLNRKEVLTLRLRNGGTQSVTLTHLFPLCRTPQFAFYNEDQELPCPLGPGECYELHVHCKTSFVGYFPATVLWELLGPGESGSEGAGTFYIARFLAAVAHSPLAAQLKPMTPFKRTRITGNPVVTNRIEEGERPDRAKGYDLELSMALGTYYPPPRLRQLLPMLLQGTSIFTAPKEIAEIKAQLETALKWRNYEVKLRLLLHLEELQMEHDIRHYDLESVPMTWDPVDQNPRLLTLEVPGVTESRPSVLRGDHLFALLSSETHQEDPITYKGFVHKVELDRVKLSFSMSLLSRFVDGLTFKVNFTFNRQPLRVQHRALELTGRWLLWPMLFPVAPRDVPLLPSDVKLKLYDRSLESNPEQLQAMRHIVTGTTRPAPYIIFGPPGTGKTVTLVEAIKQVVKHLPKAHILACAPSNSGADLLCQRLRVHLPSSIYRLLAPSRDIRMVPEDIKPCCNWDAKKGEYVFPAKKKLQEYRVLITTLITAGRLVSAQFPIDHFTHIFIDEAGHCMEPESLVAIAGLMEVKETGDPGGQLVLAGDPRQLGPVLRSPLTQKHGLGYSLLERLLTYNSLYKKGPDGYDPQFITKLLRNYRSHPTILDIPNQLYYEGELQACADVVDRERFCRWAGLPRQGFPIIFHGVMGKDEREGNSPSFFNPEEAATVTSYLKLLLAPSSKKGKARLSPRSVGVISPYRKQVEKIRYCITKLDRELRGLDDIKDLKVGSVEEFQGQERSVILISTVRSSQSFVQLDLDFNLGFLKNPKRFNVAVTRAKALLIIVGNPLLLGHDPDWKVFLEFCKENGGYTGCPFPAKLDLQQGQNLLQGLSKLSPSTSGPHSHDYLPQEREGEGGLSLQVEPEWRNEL
Sequence of UniProt Q99523 (Q99523 whole entry): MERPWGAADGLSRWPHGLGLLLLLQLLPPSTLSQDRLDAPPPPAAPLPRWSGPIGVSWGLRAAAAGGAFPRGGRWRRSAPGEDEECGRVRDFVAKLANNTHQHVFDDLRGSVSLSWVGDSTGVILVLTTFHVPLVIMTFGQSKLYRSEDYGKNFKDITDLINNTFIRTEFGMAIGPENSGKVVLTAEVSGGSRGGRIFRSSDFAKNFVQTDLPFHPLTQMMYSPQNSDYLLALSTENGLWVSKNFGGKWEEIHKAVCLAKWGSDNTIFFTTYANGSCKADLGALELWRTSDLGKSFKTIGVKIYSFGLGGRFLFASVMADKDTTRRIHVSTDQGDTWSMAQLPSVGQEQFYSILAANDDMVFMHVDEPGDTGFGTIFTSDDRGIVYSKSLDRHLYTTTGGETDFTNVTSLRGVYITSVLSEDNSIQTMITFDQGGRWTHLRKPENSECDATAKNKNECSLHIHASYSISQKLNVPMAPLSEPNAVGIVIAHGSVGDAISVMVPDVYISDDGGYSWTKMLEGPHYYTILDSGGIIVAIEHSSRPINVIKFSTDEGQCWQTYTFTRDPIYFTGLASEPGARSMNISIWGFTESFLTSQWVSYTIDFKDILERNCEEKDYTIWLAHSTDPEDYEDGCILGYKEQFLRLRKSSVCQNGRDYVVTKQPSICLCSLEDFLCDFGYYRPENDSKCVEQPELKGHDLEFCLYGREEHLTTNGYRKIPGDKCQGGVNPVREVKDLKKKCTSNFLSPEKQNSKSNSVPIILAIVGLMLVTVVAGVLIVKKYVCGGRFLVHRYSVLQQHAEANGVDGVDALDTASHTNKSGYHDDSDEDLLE
Sequence of UniProt Q9HA47 (Q9HA47 whole entry): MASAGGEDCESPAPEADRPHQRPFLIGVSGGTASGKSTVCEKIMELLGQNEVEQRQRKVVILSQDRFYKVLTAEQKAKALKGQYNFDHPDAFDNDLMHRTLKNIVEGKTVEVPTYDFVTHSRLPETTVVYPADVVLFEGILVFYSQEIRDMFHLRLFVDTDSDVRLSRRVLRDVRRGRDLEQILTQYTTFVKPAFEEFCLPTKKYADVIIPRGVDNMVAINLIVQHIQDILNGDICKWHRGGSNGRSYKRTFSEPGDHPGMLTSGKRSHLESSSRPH
Sequence of UniProt Q9BQ67 (Q9BQ67 whole entry): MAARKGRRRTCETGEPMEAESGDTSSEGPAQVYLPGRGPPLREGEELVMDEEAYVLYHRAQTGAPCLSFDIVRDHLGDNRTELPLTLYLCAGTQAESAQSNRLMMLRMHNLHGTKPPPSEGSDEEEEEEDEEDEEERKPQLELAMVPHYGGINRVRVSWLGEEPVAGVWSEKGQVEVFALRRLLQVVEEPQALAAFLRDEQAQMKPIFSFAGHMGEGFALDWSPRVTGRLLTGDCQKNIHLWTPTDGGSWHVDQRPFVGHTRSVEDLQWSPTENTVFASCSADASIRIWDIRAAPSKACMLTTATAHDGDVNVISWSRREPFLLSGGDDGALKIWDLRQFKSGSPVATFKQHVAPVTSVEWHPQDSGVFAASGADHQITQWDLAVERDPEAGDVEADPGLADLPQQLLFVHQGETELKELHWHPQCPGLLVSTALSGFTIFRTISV
Sequence of UniProt Q9P0J0 (Q9P0J0 whole entry): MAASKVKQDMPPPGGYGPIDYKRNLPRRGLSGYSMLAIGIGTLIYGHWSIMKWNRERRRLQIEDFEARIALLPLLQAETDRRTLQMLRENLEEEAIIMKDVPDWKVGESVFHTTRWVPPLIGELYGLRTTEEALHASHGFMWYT
Sequence of UniProt Q9BU76 (Q9BU76 whole entry): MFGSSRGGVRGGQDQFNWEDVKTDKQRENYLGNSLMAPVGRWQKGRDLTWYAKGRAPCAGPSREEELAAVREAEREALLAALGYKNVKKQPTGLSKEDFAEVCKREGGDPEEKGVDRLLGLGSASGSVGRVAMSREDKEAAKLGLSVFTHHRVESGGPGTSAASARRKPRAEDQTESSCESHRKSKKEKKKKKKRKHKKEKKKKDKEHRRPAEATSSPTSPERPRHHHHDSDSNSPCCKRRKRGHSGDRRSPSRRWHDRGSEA

Target	NP40-soluble protein abundance (concentration: 1mM)	NP40-soluble protein abundance (concentration: 2mM)	NP40-soluble protein abundance (concentration: 4mM)	NP40-soluble protein abundance (concentration: 6mM)	NP40-soluble protein abundance (concentration: 8mM)	NP40-soluble protein abundance (concentration: 10mM)
ASF1A (UniProt Q9Y294)	0.958 ± 0.077	0.863 ± 0.091	0.904 ± 0.068	0.921 ± 0.037	0.946 ± 0.032	0.844 ± 0.11
UniProt Q9UHP3|Q9UHP3-1|Q9UHP3-3	0.966 ± 0.013	0.997 ± 0.015	0.975 ± 0.026	0.963 ± 0.023	0.964 ± 0.013	0.971 ± 0.024
LRRC45 (UniProt Q96CN5)	0.977 ± 0.065	0.919 ± 0.029	0.969 ± 0.022	0.97 ± 0.015	1 ± 0.032	0.956 ± 0.03
UniProt Q9Y5B6|Q9Y5B6-2	1.03 ± 0.048	1.05 ± 0.017	1.07 ± 0.057	1.06 ± 0.051	1.07 ± 0.049	1.14 ± 0.053
UniProt Q9H8P0|H0Y9P9	0.933 ± 0.084	0.9132 ± 0.0065	0.948 ± 0.063	0.999 ± 0.14	1.02 ± 0.12	1.05 ± 0.15
UBAC1 (UniProt Q9BSL1)	0.965 ± 0.0098	1.01 ± 0.011	0.998 ± 0.028	0.955 ± 0.015	0.932 ± 0.036	0.933 ± 0.034
SORT1 (UniProt Q99523)	0.99 ± 0.034	1.05 ± 0.089	0.995 ± 0.063	1.03 ± 0.055	1.03 ± 0.036	1.03 ± 0.047
RTN4 (UniProt Q9NQC3)	1.05 ± 0.014	1.07 ± 0.057	1.04 ± 0.028	1.02 ± 0.014	1.01 ± 0.032	1.03 ± 0.065
UniProt Q9NZQ3|Q9NZQ3-3	1.04 ± 0.066	0.9853 ± 0.0064	1.03 ± 0.045	0.984 ± 0.029	1.02 ± 0.047	0.99 ± 0.014
CISD1 (UniProt Q9NZ45)	1 ± 0.047	1.04 ± 0.046	1 ± 0.04	0.992 ± 0.039	1.02 ± 0.0018	0.968 ± 0.051
UniProt Q9Y2Y0|Q9Y2Y0-2	0.982 ± 0.014	0.972 ± 0.026	0.989 ± 0.036	0.988 ± 0.049	0.975 ± 0.032	0.953 ± 0.015
GRWD1 (UniProt Q9BQ67)	1.09 ± 0.064	1.01 ± 0.089	1.11 ± 0.068	1.05 ± 0.043	1.11 ± 0.073	1.04 ± 0.045
DYNLRB1 (UniProt Q9NP97)	0.996 ± 0.011	1.04 ± 0.054	0.977 ± 0.03	1.01 ± 0.018	0.9949 ± 0.0057	1.01 ± 0.02
MOV10 (UniProt Q9HCE1)	0.952 ± 0.027	0.867 ± 0.15	0.932 ± 0.09	0.938 ± 0.032	0.944 ± 0.08	0.889 ± 0.12
UniProt Q9NPB8|H0Y565	1.01 ± 0.017	1.05 ± 0.034	1.02 ± 0.015	0.999 ± 0.033	0.9977 ± 0.0075	1.02 ± 0.019
UniProt Q9GZY4	0.995 ± 0.024	0.939 ± 0.041	1.01 ± 0.022	0.977 ± 0.015	0.9936 ± 0.0057	1.01 ± 0.051
STUB1 (UniProt Q9UNE7)	0.989 ± 0.017	1.02 ± 0.014	0.977 ± 0.018	0.9527 ± 0.0059	0.938 ± 0.018	0.927 ± 0.019
UniProt Q9BRG1|K7EKV4	1.04 ± 0.028	0.957 ± 0.094	1.02 ± 0.063	0.931 ± 0.043	0.982 ± 0.071	0.942 ± 0.099
UniProt Q9P0J0|Q9P0J0-2	0.912 ± 0.015	0.851 ± 0.095	0.89 ± 0.021	0.856 ± 0.017	0.877 ± 0.037	0.792 ± 0.047
UniProt Q9NPG3|Q9NPG3-2	1.01 ± 0.013	1.05 ± 0.037	1.07 ± 0.021	1.06 ± 0.034	1.06 ± 0.022	1.09 ± 0.067

Target	NP40-soluble protein abundance (concentration: 1mM)	NP40-soluble protein abundance (concentration: 2mM)	NP40-soluble protein abundance (concentration: 4mM)	NP40-soluble protein abundance (concentration: 6mM)	NP40-soluble protein abundance (concentration: 8mM)	NP40-soluble protein abundance (concentration: 10mM)
MECR (UniProt Q9BV79)	1.04 ± 0.021	1.21 ± 0.051	1.07 ± 0.011	1.04 ± 0.024	1.048 ± 0.0045	1.05 ± 0.03
UniProt Q9H0S4|Q9H0S4-2	0.994 ± 0.061	0.981 ± 0.022	1.11 ± 0.089	1.25 ± 0.12	1.39 ± 0.13	1.46 ± 0.14
CBX8 (UniProt Q9HC52)	1.08 ± 0.015	1.1 ± 0.04	1.13 ± 0.018	1.23 ± 0.028	1.33 ± 0.062	1.39 ± 0.044
UniProt Q9BU76|Q9BU76-4	1.03 ± 0.04	1.04 ± 0.052	1 ± 0.067	1.01 ± 0.035	0.99 ± 0.031	0.989 ± 0.038
UniProt Q9UL63|C9J7E8|Q9UL63-2	0.984 ± 0.065	0.968 ± 0.061	0.994 ± 0.041	0.937 ± 0.085	0.934 ± 0.092	0.922 ± 0.12
THOC3 (UniProt Q96J01)	1.07 ± 0.069	1.1 ± 0.075	1.17 ± 0.15	1.24 ± 0.16	1.3 ± 0.23	1.34 ± 0.27
POLR3F (UniProt Q9H1D9)	0.959 ± 0.035	0.97 ± 0.08	0.962 ± 0.042	1.04 ± 0.062	1.03 ± 0.077	1.02 ± 0.087
UniProt Q9H0W9|Q9H0W9-2	0.99 ± 0.035	0.972 ± 0.036	0.973 ± 0.029	0.974 ± 0.012	0.949 ± 0.043	0.935 ± 0.037
DDX18 (UniProt Q9NVP1)	1.03 ± 0.045	1.03 ± 0.013	1.16 ± 0.046	1.24 ± 0.075	1.35 ± 0.12	1.43 ± 0.15
UniProt Q9Y639|Q9Y639-1	1.01 ± 0.056	1.05 ± 0.055	1.01 ± 0.056	0.986 ± 0.028	0.984 ± 0.055	0.961 ± 0.025
UniProt Q9NSG2|Q9NSG2-2|Q9NSG2-3	0.991 ± 0.028	0.991 ± 0.015	0.993 ± 0.011	0.955 ± 0.022	0.964 ± 0.031	0.968 ± 0.015
UniProt Q9H0A0|Q9H0A0-2|A0A087WV29	1.47 ± 0.19	1.5 ± 0.19	1.62 ± 0.21	1.66 ± 0.17	1.79 ± 0.25	1.8 ± 0.17
WDR3 (UniProt Q9UNX4)	1.07 ± 0.015	1.09 ± 0.1	1.33 ± 0.039	1.55 ± 0.026	1.8 ± 0.064	1.78 ± 0.15
CHST12 (UniProt Q9NRB3)	1.001 ± 0.0077	0.999 ± 0.01	0.9935 ± 0.0064	1 ± 0.016	1.017 ± 0.0078	1.011 ± 0.0063
NSMCE4A (UniProt Q9NXX6)	0.993 ± 0.068	0.945 ± 0.067	0.967 ± 0.056	0.933 ± 0.017	0.96 ± 0.026	0.941 ± 0.09
UniProt Q9UMZ2|Q9UMZ2-5|Q9UMZ2-9	1.02 ± 0.035	1.05 ± 0.064	1.03 ± 0.031	0.978 ± 0.035	0.955 ± 0.021	0.981 ± 0.037
UniProt Q9Y3B4	0.976 ± 0.061	0.981 ± 0.076	0.993 ± 0.019	0.968 ± 0.016	1.05 ± 0.051	1.01 ± 0.06
CHMP6 (UniProt Q96FZ7)	1.03 ± 0.028	1.05 ± 0.022	1.03 ± 0.038	1.01 ± 0.03	1.02 ± 0.032	0.964 ± 0.033
LSG1 (UniProt Q9H089)	0.993 ± 0.019	0.975 ± 0.033	0.987 ± 0.017	0.926 ± 0.03	0.927 ± 0.034	0.924 ± 0.013
UniProt Q9BRT2|V5IRT4	1.03 ± 0.022	1.13 ± 0.11	1.03 ± 0.016	1.0141 ± 0.00091	1.025 ± 0.0039	1.011 ± 0.0053

Target	NP40-soluble protein abundance (concentration: 1mM)	NP40-soluble protein abundance (concentration: 2mM)	NP40-soluble protein abundance (concentration: 4mM)	NP40-soluble protein abundance (concentration: 6mM)	NP40-soluble protein abundance (concentration: 8mM)	NP40-soluble protein abundance (concentration: 10mM)
UniProt Q9Y5V3|Q9Y5V3-2	1 ± 0.08	1 ± 0.059	0.937 ± 0.08	0.869 ± 0.077	0.81 ± 0.027	0.858 ± 0.048
OSTC (UniProt Q9NRP0)	1.02 ± 0.038	1.02 ± 0.025	1.03 ± 0.049	1.03 ± 0.022	1.039 ± 0.0094	1.04 ± 0.015
CCDC115 (UniProt Q96NT0)	0.994 ± 0.046	1.01 ± 0.043	1.01 ± 0.035	1 ± 0.04	0.968 ± 0.06	0.992 ± 0.041
UniProt Q9UM21	1.02 ± 0.058	0.987 ± 0.034	0.981 ± 0.023	1 ± 0.071	1 ± 0.043	0.991 ± 0.023
UniProt Q9NYF8|Q9NYF8-2|Q9NYF8-3|E9PK91	1.1 ± 0.018	1.19 ± 0.08	1.19 ± 0.033	1.29 ± 0.1	1.31 ± 0.11	1.43 ± 0.12
UCK1 (UniProt Q9HA47)	0.981 ± 0.029	1.01 ± 0.028	1.01 ± 0.011	1.02 ± 0.026	0.9745 ± 0.0089	1.01 ± 0.01
PFDN2 (UniProt Q9UHV9)	1.05 ± 0.084	1.11 ± 0.11	0.986 ± 0.062	0.928 ± 0.1	0.85 ± 0.016	0.941 ± 0.083
SRPRB (UniProt Q9Y5M8)	1.05 ± 0.021	1.06 ± 0.011	1.04 ± 0.021	1.08 ± 0.014	1.04 ± 0.014	1.08 ± 0.033
UniProt Q9Y462|Q9Y462-3	1 ± 0.032	1.02 ± 0.037	1.012 ± 0.0034	1.01 ± 0.036	1.024 ± 0.0028	1.02 ± 0.013
UniProt Q9UK76	1.08 ± 0.088	1.1 ± 0.08	1.03 ± 0.067	0.982 ± 0.092	0.893 ± 0.037	0.973 ± 0.1
UniProt Q9NXK8|Q9NXK8-2	1.018 ± 0.0035	1 ± 0.031	0.9901 ± 0.0047	0.9994 ± 0.008	1.005 ± 0.0022	0.998 ± 0.024
UniProt Q9UKT4|Q9UKT4-2	0.995 ± 0.029	1.03 ± 0.031	1.03 ± 0.072	1 ± 0.061	1.02 ± 0.092	1.02 ± 0.11
XPO7 (UniProt Q9UIA9)	0.973 ± 0.036	0.932 ± 0.035	0.96 ± 0.019	0.958 ± 0.037	0.966 ± 0.015	0.939 ± 0.03
AMDHD2 (UniProt Q9Y303)	0.968 ± 0.016	0.923 ± 0.048	0.949 ± 0.024	0.954 ± 0.024	0.948 ± 0.02	0.922 ± 0.033
ISCU (UniProt Q9H1K1)	1.01 ± 0.039	1.06 ± 0.018	0.987 ± 0.043	0.969 ± 0.03	0.96 ± 0.054	0.958 ± 0.047
UniProt Q9NRY4	0.9859 ± 0.0086	0.971 ± 0.035	0.999 ± 0.028	0.984 ± 0.03	0.964 ± 0.036	0.935 ± 0.024
UniProt Q96RP9|Q96RP9-2	0.99 ± 0.021	0.981 ± 0.031	0.989 ± 0.02	0.976 ± 0.01	0.972 ± 0.022	0.949 ± 0.029
AASS (UniProt Q9UDR5)	0.9781 ± 0.0043	0.935 ± 0.098	0.969 ± 0.035	0.947 ± 0.021	0.979 ± 0.01	0.939 ± 0.027
CCDC86 (UniProt Q9H6F5)	1.12 ± 0.025	1.17 ± 0.096	1.2 ± 0.017	1.25 ± 0.05	1.31 ± 0.084	1.4 ± 0.13
PUS7 (UniProt Q96PZ0)	1.03 ± 0.035	1.002 ± 0.0077	1.04 ± 0.019	1.008 ± 0.009	1.01 ± 0.015	1.01 ± 0.028
